# Experimental data from PubChem BioAssay.
# Unmarked numbers belong to inactive results.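 How the source made its calls, unless noted: active means fluorescence slope after compound addition differing from the mean of all screened samples at 99.7% confidence, in either direction; inactive means the rest.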
# Biological target: Alpha-2C adrenergic receptor (Homo sapiens) (UniProt P18825)
# Experiment: modulators of alpha2C/GIRK thallium flux, primary screen, cell-based, HEK293 alpha2C/GIRK1/2 (AID 624);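 further: slope of fluorescence ratio to pre-addition baseline per second over 15 to 24 s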
# Conditions: thallium flux BTC fluorescence, at 10 µM, actives lie on both sides
# Chain of Alpha-2C adrenergic receptor (Homo sapiens) (P18825 whole entry, looked up): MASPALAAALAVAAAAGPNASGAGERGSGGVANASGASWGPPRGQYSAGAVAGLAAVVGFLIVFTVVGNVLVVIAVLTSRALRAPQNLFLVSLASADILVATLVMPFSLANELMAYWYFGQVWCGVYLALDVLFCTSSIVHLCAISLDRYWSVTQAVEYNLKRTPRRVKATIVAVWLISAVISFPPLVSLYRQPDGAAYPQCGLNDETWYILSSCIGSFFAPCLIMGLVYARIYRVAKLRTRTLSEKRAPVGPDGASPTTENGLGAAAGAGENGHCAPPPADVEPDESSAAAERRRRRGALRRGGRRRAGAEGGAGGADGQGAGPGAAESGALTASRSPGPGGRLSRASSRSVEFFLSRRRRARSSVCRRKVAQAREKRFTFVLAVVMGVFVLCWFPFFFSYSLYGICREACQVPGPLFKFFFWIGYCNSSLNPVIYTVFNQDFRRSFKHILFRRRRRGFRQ
row,Compound,slope
1,O=C(NCCSc1c[nH]c2ccccc12)c1ccco1,0.00591
2,CCOC(=O)CSc1nc2cc(C(=O)N3CCC(C(N)=O)CC3)ccc2c(=O)n1-c1ccccc1,0.00452
3,Cc1cc2c(cc(C(=O)OCC(=O)NCc3cccs3)n2C(C)C)o1,0.00376
4,CC(=O)NC1CC2CCCC(C1)N2CC(=O)Nc1ccccc1 (stereo not given),0.00646
5,C=CCNc1oc(-c2cccc3ccccc23)nc1C#N,0.00477
6,COC(=O)c1oc2ccc(Br)cc2c1NC(C)=O,0.00664
7,COc1ccc(CCNC(=O)CSc2nnc(CNc3ccc(Cl)cc3)o2)cc1OC,0.0062
8,CCCS(=O)(=O)C(=C1Nc2ccccc2N1)S(=O)(=O)CCC,0.00495
9,CCn1cc(C(=O)NCCC2=CCCCC2)c(=O)c2cc(S(=O)(=O)N(C)C)ccc21,0.00705
10,CCc1ccc(NC(=O)CS(=O)CC(=O)NC(C)CCc2ccco2)cc1 (stereo not given),0.00694
11,O=C(OCCN=C1NS(=O)(=O)c2ccccc21)C1CC(=O)N(c2ccc(Cl)cc2)C1 (stereo not given),0.00337
12,O=C(c1cccc(C(=O)N2CCN(c3ccc(F)cc3)CC2)c1)N1CCN(c2ccc(F)cc2)CC1,0.006
13,CCOP(=O)(c1ccc(N(C)C)cc1)C(O)c1c(Cl)cccc1Cl (stereo not given),0.00411
14,CN1CCN(C(=O)C2(NC(=O)Nc3cccc(F)c3)CCCCC2)CC1,0.00664
15,CCCOC(=O)/C(C(N)=NCc1ccccc1)=C(\O)OCCC,0.00562
16,CC(=O)N1CCN(c2ccc(NC(=O)c3ccc(C(C)(C)C)cc3)cc2)CC1,0.00554
17,OC(CN1CCOCC1)Cn1c(-c2cccc(Cl)c2)nc2ccccc21 (stereo not given),0.00704
18,CCN(CC)C(=O)C1CCC(CNS(=O)(=O)c2cccc3cccnc23)CC1 (stereo not given),0.00724
19,CN(C)Cc1cn(CCC(=O)O)c2ccccc12,0.00704
20,CC(NS(=O)(=O)c1ccc(OCC(=O)N2CCOCC2)c(Cl)c1)c1ccccc1 (stereo not given),0.00508

row,Compound,slope
1,CCOc1ccc2nc(N3CCC(C(=O)N4CCN(C5CCCCC5)CC4)CC3)sc2c1,0.00601
2,O=C(O)CSC1CC(=O)N(c2ccc(Cl)c(Cl)c2)C1=O (stereo not given),0.00566
3,CCN(C(C)=O)c1nnc(CSc2nc3ccccc3s2)s1,0.00523
4,O=C(CNCCC1=CCCCC1)Nc1ccccc1N1CCCCC1,0.00492
5,COCC(C)NC(=O)CCS(=O)(=O)c1nc(-c2ccc(OC)cc2)cc(C(F)(F)F)n1 (stereo not given),0.00386
6,CSc1ccccc1NC(=O)C1CCCO1 (stereo not given),0.00731
7,O=C(CN(Cc1ccc(F)cc1)C(=O)Cn1nnc2ccccc21)NCC1CCCO1 (stereo not given),0.00612
8,O=C(CSc1nnc(-c2ccccc2)o1)N1CCc2ccccc2C1,0.00577
9,CCn1c(-c2cc(Br)ccc2O)n[nH]c1=S,0.00762
10,CCOC(=O)c1ccc(NS(=O)C23CC4CC(CC(C4)C2)C3)cc1 (stereo not given),0.00476
11,O=C1CCC(c2ccccc2)N1C(=O)c1cccnc1 (stereo not given),0.00593
12,CC1Cc2nc(SCC(N)=O)n(Cc3ccccc3)c(=O)c2S1 (stereo not given),0.00575
13,CCC(=O)Nc1cc(C)c(NC(=O)C23CC4CC(CC(C4)C2)C3)cn1,0.00598
14,O=C(c1ccc(Br)o1)N(Cc1ccccc1)c1ccccn1,0.00529
15,CCN1C(=O)/C(=C2\C=Cc3ccccc3N2CC)OC1=S,0.00379
16,COc1ccc(C)cc1S(=O)(=O)N(C)CC(=O)Nc1ccc2c(c1)OCCO2,0.00534
17,O=C(NC1CCCCC1)c1nc2c(nnn2Cc2ccccc2Cl)c(=O)[nH]1,0.0047
18,O=C(NCCN1CCOCC1)c1ccc2c(c1)N(Cc1ccccc1F)C(=O)CS2,0.00607
19,CN(C(=O)C1CCOC1)c1nnc(-c2cccnc2)s1 (stereo not given),0.0059
20,c1ccc(-c2nc3nonc3c3nc4ccccc4n23)cc1,0.00529

# System: not listed separately
# Experiment: inhibitors of Sendai virus-induced IRF3 signaling, primary screen, TLR/RLR signaling modifier project, cell-based, Sendai virus stimulus, luciferase, 10K MLSCN set (AID 602276;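 active means inhibition at or above 50% at 10 µM; inactive means inhibition below 50%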;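 further: firefly luciferase from ISG56 promoter only with Renilla not read in this screen; 0% = Sendai virus plus DMSO and 100% = medium plus DMSO without virus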)
# Conditions: HEK293 RL24 IRF3 luciferase reporter, at 10 µM, active compounds read high
row,Compound,inhibition [%]
1,O=C(NCCSc1c[nH]c2ccccc12)c1ccco1,10.1
2,CCOC(=O)CSc1nc2cc(C(=O)N3CCC(C(N)=O)CC3)ccc2c(=O)n1-c1ccccc1,10.8
3,Cc1cc2c(cc(C(=O)OCC(=O)NCc3cccs3)n2C(C)C)o1,20.7
4,CC(=O)NC1CC2CCCC(C1)N2CC(=O)Nc1ccccc1 (stereo not given),-13.6
5,C=CCNc1oc(-c2cccc3ccccc23)nc1C#N,-4.72
6,COC(=O)c1oc2ccc(Br)cc2c1NC(C)=O,16.9
7,COc1ccc(CCNC(=O)CSc2nnc(CNc3ccc(Cl)cc3)o2)cc1OC,11.9
8,CCCS(=O)(=O)C(=C1Nc2ccccc2N1)S(=O)(=O)CCC,12.1
9,CCn1cc(C(=O)NCCC2=CCCCC2)c(=O)c2cc(S(=O)(=O)N(C)C)ccc21,3.13
10,CCc1ccc(NC(=O)CS(=O)CC(=O)NC(C)CCc2ccco2)cc1 (stereo not given),5.19
11,O=C(OCCN=C1NS(=O)(=O)c2ccccc21)C1CC(=O)N(c2ccc(Cl)cc2)C1 (stereo not given),6.2
12,O=C(c1cccc(C(=O)N2CCN(c3ccc(F)cc3)CC2)c1)N1CCN(c2ccc(F)cc2)CC1,-6.05
13,CCOP(=O)(c1ccc(N(C)C)cc1)C(O)c1c(Cl)cccc1Cl (stereo not given),12.4
14,CN1CCN(C(=O)C2(NC(=O)Nc3cccc(F)c3)CCCCC2)CC1,3.99
15,CCCOC(=O)/C(C(N)=NCc1ccccc1)=C(\O)OCCC,-11.7
16,CC(=O)N1CCN(c2ccc(NC(=O)c3ccc(C(C)(C)C)cc3)cc2)CC1,-19.2
17,OC(CN1CCOCC1)Cn1c(-c2cccc(Cl)c2)nc2ccccc21 (stereo not given),10.2
18,CCN(CC)C(=O)C1CCC(CNS(=O)(=O)c2cccc3cccnc23)CC1 (stereo not given),11.4
19,CN(C)Cc1cn(CCC(=O)O)c2ccccc12,-16.1
20,CC(NS(=O)(=O)c1ccc(OCC(=O)N2CCOCC2)c(Cl)c1)c1ccccc1 (stereo not given),18.7

row,Compound,inhibition [%]
1,CCOc1ccc2nc(N3CCC(C(=O)N4CCN(C5CCCCC5)CC4)CC3)sc2c1,-54.1
2,O=C(O)CSC1CC(=O)N(c2ccc(Cl)c(Cl)c2)C1=O (stereo not given),3.92
3,CCN(C(C)=O)c1nnc(CSc2nc3ccccc3s2)s1,-76.7
4,O=C(CNCCC1=CCCCC1)Nc1ccccc1N1CCCCC1,7.21
5,COCC(C)NC(=O)CCS(=O)(=O)c1nc(-c2ccc(OC)cc2)cc(C(F)(F)F)n1 (stereo not given),17.7
6,CSc1ccccc1NC(=O)C1CCCO1 (stereo not given),-13.9
7,O=C(CN(Cc1ccc(F)cc1)C(=O)Cn1nnc2ccccc21)NCC1CCCO1 (stereo not given),13.2
8,O=C(CSc1nnc(-c2ccccc2)o1)N1CCc2ccccc2C1,7.64
9,CCn1c(-c2cc(Br)ccc2O)n[nH]c1=S,8.59
10,CCOC(=O)c1ccc(NS(=O)C23CC4CC(CC(C4)C2)C3)cc1 (stereo not given),-1.97
11,O=C1CCC(c2ccccc2)N1C(=O)c1cccnc1 (stereo not given),-4.49
12,CC1Cc2nc(SCC(N)=O)n(Cc3ccccc3)c(=O)c2S1 (stereo not given),-2.11
13,CCC(=O)Nc1cc(C)c(NC(=O)C23CC4CC(CC(C4)C2)C3)cn1,1.14
14,O=C(c1ccc(Br)o1)N(Cc1ccccc1)c1ccccn1,5.65
15,CCN1C(=O)/C(=C2\C=Cc3ccccc3N2CC)OC1=S,4
16,COc1ccc(C)cc1S(=O)(=O)N(C)CC(=O)Nc1ccc2c(c1)OCCO2,-4.31
17,O=C(NC1CCCCC1)c1nc2c(nnn2Cc2ccccc2Cl)c(=O)[nH]1,3.13
18,O=C(NCCN1CCOCC1)c1ccc2c(c1)N(Cc1ccccc1F)C(=O)CS2,9.96
19,CN(C(=O)C1CCOC1)c1nnc(-c2cccnc2)s1 (stereo not given),-22
20,c1ccc(-c2nc3nonc3c3nc4ccccc4n23)cc1,9.01
